Hit rate of the full screen: of about 1,300 compounds, about 1,000 (77%) were called active. Not shown: some 7% with an inconclusive outcome. Calls follow the shape of the dose curve; as a rule, active = well fitted inhibition curve with a large enough effect; inconclusive = small, poorly fitted or top-dose-only effect; inactive = no such curve, though single readings can be large or run the other way. So high a share suggests a set chosen from earlier hits. The list shows a part of the results.
Test: qHTS of small molecules that selectively kill Giardia lamblia: Hit Validation.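 Also: viability measured as ATP content by luminescence so killing lowers signal; nearly all actives have a fitted effect of over 65% in size.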
Settings: Giardia lamblia trophozoite viability, dose-response; series mostly up to 38.3 µM
Outline: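 Giardia trophozoites, 100 cells per well, were exposed to compounds for 48 hrs at 37 deg C under anaerobic conditions; viability was then read as ATP content by bioluminescence after 15-30 min at room temperature.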
Potency is read from the fitted curve at half-maximal effect.

Row | SMILES | Potency
1 | Oc1cccc(-c2nnc(-c3cccc(O)c3)nn2)c1 | 1160 nM (active)
2 | COc1ccc(/C(O)=C2/C(=O)C(=O)N(CCCN3CCOCC3)C2c2ccc(N(C)C)cc2)cc1 (stereo not drawn) | inactive
3 | O=C(NN1C(=O)c2ccccc2NC1c1ccc([N+](=O)[O-])o1)c1ccccc1 (stereo not drawn) | 1030 nM (active)
4 | COC(=O)[C@]1(Cc2ccccc2)N[C@H](CN(C)C(=O)c2ccccc2)[C@@H]2C(=O)N(C)C(=O)[C@@H]21 | inactive
5 | Cc1ccc(C(=O)Nc2ncc([N+](=O)[O-])s2)cc1 | 259 nM (active)
6 | O=[N+]([O-])c1cc(/C=N/Nc2nc(N3CCCCC3)nc(N3CCCCC3)n2)ccc1O | 6500 nM (active)
7 | C[C@H]1CN=C(N(C)C)N1CCC1CCCC1 | inactive
8 | CCCCCC(=O)N/N=C/c1ccc([N+](=O)[O-])o1 | 579 nM (active)
9 | O=C(CCN1C(=O)c2ccccc2C1=O)Nc1ccccc1C(F)(F)F | inactive
10 | CC1CCc2c(sc(NC(=O)CCCn3cnc([N+](=O)[O-])n3)c2C(N)=O)C1 (stereo not drawn) | 4600 nM (active)
11 | O=C(N/N=C\c1ccc(O)c([N+](=O)[O-])c1)C1COc2ccccc2O1 (stereo not drawn) | 5160 nM (active)
12 | CC(C)(C)[C@H](N)C(=O)N[C@H]1CCC2C3CC=C4C[C@@H](O)CC[C@]4(C)C3CC[C@@]21C (stereo partly drawn) | 2900 nM (active)
13 | Nc1nc2ccccc2n1/N=C/c1ccc([N+](=O)[O-])s1 | 410 nM (active)
14 | COc1ccc2oc(C(=O)OC(C)C(=O)NCc3ccccc3)c(C)c2c1 (stereo not drawn) | inactive
15 | COc1cc(C(=S)N2CCOCC2)ccc1OC(=O)/C=C/c1ccco1 | inactive
16 | O=[N+]([O-])c1nn(-c2ccc3c(c2)OCCO3)n(O)c1=Nc1ccc(Cl)cc1 | 1300 nM (active)
17 | NCCCn1c(C(=O)c2cc(Cl)c(N)c(Cl)c2)c2ccc(C(F)(F)F)cc2[n+]1[O-] | 1450 nM (active)
18 | O=C(c1ccc([N+](=O)[O-])o1)N1CCc2ccccc2C1 | 2900 nM (active)
19 | CCOC(=O)N=Nc1c2ccccc2c2nc3no[nH]c3nc12 | 365 nM (active)
20 | O=c1cccc(-c2ccccc2)[nH]1 | inactive
21 | N#Cc1ccccc1S(=O)(=O)N1CCN(C(=O)c2cn(-c3ccccc3)nc2-c2cccnc2)CC1 | 6500 nM (active)
22 | COc1cc2c(cc1OC)CN(Cc1cc(=O)oc3c(C)c(C)ccc13)CC2 | inactive
23 | NCCCn1c(C(=O)c2ccc(Cl)cc2)c2ccc(C(F)(F)F)cc2[n+]1[O-] | 410 nM (active)
24 | CC(=O)c1c(C)oc2c1C(=O)c1ccccc1C2=O | 4600 nM (active)

Row | SMILES | Potency
25 | O=C(COc1ccccc1)N/N=C/c1ccc([N+](=O)[O-])o1 | 460 nM (active)
26 | COc1cc(C(=O)NC(=S)Nc2ccc(Cl)cn2)cc(OC)c1OC | inactive
27 | Cc1cc(C)n(S(=O)(=O)c2ccccc2[N+](=O)[O-])n1 | 1830 nM (active)
28 | CCOC(=O)/C=C/[C@H]1CCc2cccc(Cl)c2O1 | inactive
29 | O=C(N/N=C/c1ccc([N+](=O)[O-])o1)c1cc2c(ccc3ccccc32)o1 | 729 nM (active)
30 | Cc1cccc(NC(=O)c2ccc([N+](=O)[O-])s2)n1 | 3650 nM (active)
31 | COc1ccc(-c2nc(CSCC(=O)NC3CCCC3)c(C)o2)cc1OC | inactive
32 | COCCn1c(C)cc(C(=O)COc2ccc(C)nc2[N+](=O)[O-])c1C | 918 nM (active)
33 | Cc1onc(-c2ccccc2)c1C(=O)Nc1ncc([N+](=O)[O-])s1 | 579 nM (active)
34 | O=C(N/N=C/c1ccc([N+](=O)[O-])o1)c1cc2ccccc2o1 | 516 nM (active)
35 | O=[N+]([O-])c1nn(-c2ccc3c(c2)OCCO3)n(O)c1=NC1CCCC1 | 3650 nM (active)
36 | O=c1[nH]c(=O)c2cc([N+](=O)[O-])cc([N+](=O)[O-])c2[nH]1 | 4100 nM (active)
37 | O=C1NC(=S)S/C1=C\C=C\c1ccc([N+](=O)[O-])o1 | 326 nM (active)
38 | O=[N+]([O-])c1ccc(CN2CCN(c3ccccc3)CC2)o1 | 818 nM (active)
39 | O=C(NC1CCCC(C(F)(F)F)C1)c1ccc([N+](=O)[O-])o1 (stereo not drawn) | 1450 nM (active)
40 | O=C1c2ccc3c4c(ccc(c24)C(=O)N1CCCCO)C(=O)N(CCCCO)C3=O | 1830 nM (active)
41 | CSCCC(NC(=O)OC(C)(C)C)C(=O)Oc1ccc2c(=O)c(-c3ccc4c(c3)OCCO4)coc2c1 (stereo not drawn) | 1030 nM (active)
42 | S=c1[nH]nc2ccccn12 | inactive
43 | CN=c1scc(-c2ccccc2F)n1/N=C(\C)c1cccnc1 | 4100 nM (active)
44 | O=C(O)C1CCN(c2ccccc2[N+](=O)[O-])CC1 | 5790 nM (active)
45 | CC(=O)OCON[N+]([O-])=NC(C)C | 918 nM (active)
46 | Cc1onc(-c2ccccc2)c1C(=O)N/N=C/c1ccc([N+](=O)[O-])c(O)c1 | 3260 nM (active)
47 | O=C(N/N=C/c1ccc([N+](=O)[O-])o1)c1sc2ccccc2c1Cl | 1300 nM (active)
48 | CCCC12CN3CC(C)(CN(C1)C3c1ccc([N+](=O)[O-])o1)C2=O (stereo not drawn) | 1830 nM (active)

Row | SMILES | Potency
49 | Cc1ccc(CSc2nnc(Cn3c(=O)sc4ccccc43)n2C)cc1 | inactive
50 | NC(=S)N/N=C1\c2ccccc2-c2c(C(=O)O)cccc21 | inactive
51 | O=C(Cc1ccc2c(c1)OCO2)NN=Cc1ccc([N+](=O)[O-])o1 | 918 nM (active)
52 | O=C(c1cc(COc2c(F)cccc2F)on1)N1CCc2ccccc2C1 | inactive
53 | O=C(Cc1ccccc1)Nc1nnc(-c2cccs2)s1 | 1450 nM (active)
54 | NC(=O)C1CCN(c2ncccc2[N+](=O)[O-])CC1 | 1160 nM (active)
55 | O=C(NCc1ccco1)c1ccc([N+](=O)[O-])o1 | 1830 nM (active)
56 | C[C@@H]1CN([C@H](C)CO)C(=O)c2cc(NC(=O)Nc3ccc4c(c3)OCO4)ccc2O[C@H]1CN(C)Cc1ccncc1 | inactive
57 | O=C(Cc1c(F)cccc1Cl)Nc1ncc([N+](=O)[O-])s1 | 206 nM (active)
58 | Cc1nc(CS(=O)(=O)c2ccc(Cl)cc2)sc1C(=O)O | inactive
59 | CC1CCN(c2ccc(NC(=O)c3ccc([N+](=O)[O-])o3)cc2)CC1 | 1160 nM (active)
60 | Cc1cnc([N+](=O)[O-])n1CCOC(=O)NC(=O)c1ccc(C(F)(F)F)cc1 | 259 nM (active)
61 | O=C(Nc1ccccc1O)c1ccc([N+](=O)[O-])cc1 | 9180 nM (active)
62 | Cc1cc(NC(=O)c2ccc([N+](=O)[O-])o2)ccc1NC(=O)c1ccco1 | 918 nM (active)
63 | O=[N+]([O-])c1ccc(CN2CCN(c3ccc(F)cc3)CC2)o1 | 1030 nM (active)
64 | COc1ccc(NC(C)C(=O)N/N=C/c2ccc([N+](=O)[O-])s2)cc1 (stereo not drawn) | 1630 nM (active)
65 | O=C(c1ccco1)N1CCN(c2c([N+](=O)[O-])nn(-c3ccc(Cl)cc3)[n+]2[O-])CC1 | 918 nM (active)
66 | CCOC(=O)Cc1csc(NC(=S)NC(=O)c2ccc(C)cc2)n1 | 7290 nM (active)
67 | NC(=O)C1CCN(c2cc(Cl)ccc2[N+](=O)[O-])CC1 | 8180 nM (active)
68 | Cc1ccc(OCc2ccc([N+](=O)[O-])cc2)c([N+](=O)[O-])n1 | 3260 nM (active)
69 | O=C(c1ccco1)N1CCN(c2c([N+](=O)[O-])nn(-c3cccc(Cl)c3)[n+]2[O-])CC1 | 2590 nM (active)
70 | Cc1cc(C)cc(N=c2c([N+](=O)[O-])nn(-c3cccc(Cl)c3)n2O)c1 | 3260 nM (active)
71 | O=C(NCC1CCCO1)c1ccc([N+](=O)[O-])o1 (stereo not drawn) | 1160 nM (active)
72 | CC1(C)Oc2cc3oc(-c4cc(O)cc(O)c4)cc3cc2CC1O (stereo not drawn) | 1450 nM (active)

Row | SMILES | Potency
73 | CCCCCCCC(=O)N/N=C/c1ccc([N+](=O)[O-])o1 | 579 nM (active)
74 | COc1cc(NC(=O)c2ccc([N+](=O)[O-])o2)ccc1NC(=O)c1cccs1 | 818 nM (active)
75 | Cc1ccc(NC(=O)C2CCN(S(=O)(=O)c3cc([N+](=O)[O-])ccc3Cl)CC2)nc1 | 4600 nM (active)
76 | NC(=O)c1c(NC(=O)CCCn2cnc([N+](=O)[O-])n2)sc2c1CCCC2 | 7290 nM (active)
77 | Cc1cnc([N+](=O)[O-])n1CCOC(=O)NC(=O)c1ccccc1 | 918 nM (active)
78 | CCC(C(=O)OC)n1c(-c2ccccc2)nc2ccccc2c1=O (stereo not drawn) | inactive
79 | O=[N+]([O-])c1ccc(/C=N/n2c(CO)nc3ccccc32)s1 | 650 nM (active)
80 | CCN(CC)CC(=O)Nc1c(C)cccc1C | inactive
81 | CNN/C(N=Cc1ccc([N+](=O)[O-])s1)=N\S(=O)(=O)c1cc(C)c(Cl)cc1SCc1ccccc1 | 1030 nM (active)
82 | Cc1cnc([N+](=O)[O-])n1CCOC(=O)NC(=O)c1c(F)cccc1F | 1300 nM (active)
83 | O=C(Nc1nnc(-c2ccco2)o1)c1ccc([N+](=O)[O-])s1 | 3650 nM (active)
84 | O=c1/c(=C/c2ccc(O)c([N+](=O)[O-])c2)sc2nc3ccccc3n12 | 2590 nM (active)
85 | O=C(NCCO)c1ccc2c3n(nc2c1)-c1ccccc1CO3 | 3260 nM (active)
86 | Cc1cc(C)nc(N/N=C/c2ccc(Cl)cc2)n1 | inactive
87 | O=C(CN1C(=O)c2ccccc2S1(=O)=O)c1ccc2c(c1)OCCO2 | 2900 nM (active)
88 | O=C(Nc1cccnc1)c1ccc([N+](=O)[O-])s1 | 2050 nM (active)
89 | CN(C)C(=O)CCc1ccc2c3c([nH]c2c1)[C@]1(CCC2CCCC2)[C@@H](C(=O)N2CCOCC2)C[C@H](CC(=O)NCCN2CCOCC2)C(=O)N1CC3 | inactive
90 | CCN(CC)CCNC(=O)c1ccc(NC(=O)COc2ccc3c(c2)CCC3)cc1 | inactive
91 | Cc1ccc(NC(=O)CN2C(=O)S/C(=C/c3ccc(O)c([N+](=O)[O-])c3)C2=O)cc1C | 1300 nM (active)
92 | COc1ccc(-n2c(C)cc(C(=O)COc3ccc(C)nc3[N+](=O)[O-])c2C)cc1 | 1830 nM (active)
93 | O=C1SCCN1N=Cc1ccc([N+](=O)[O-])o1 | 326 nM (active)
